Hits are enriched below; roughly 21% of the tested compounds scored in any of these assays.
Pf growth 48h: Primary qHTS for delayed death inhibitors of the malarial parasite plastid, 48 hour incubation; P. falciparum luciferase growth in erythrocytes, 48 h; hit rate 5.9% among 310,000; Potency, µM (highest dose often 28.7 µM), for the others: at the top dose activity change, negative = inhibition, most hits filed as inhibitors; also: potency is read from the fitted curve at half-maximal effect; % is scaled to controls: 0 for no effect and ±100 for the full control effect
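Cell-based growth assay: transgenic P. falciparum expressing firefly luciferase, cultured in red cells within RPMI 1640 containing 0.5% w/v Albumax, 24 mM bicarbonate and gentamycin. A drop in luciferase activity indicates inhibition.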
Shiga toxin inh: A qHTS for Small Molecule Inhibitors of Shiga Toxin | Vero cells, Shiga toxin protein synthesis inhibition reporter | inhibition, % at 38.7 µM | hit rate 9.2% among 290,000; in the data active = inhibition mostly above about 28%, no sharp cut-off; inactive = mostly below about 43%; also: 0% is about no effect
HCMV antiviral: qHTS Assay for inhibitors of the human cytomegalovirus (HCMV); HFF cells, HCMV-luciferase reporter, 72 h; hits give low values; activity change, negative = inhibition, % at 57.5 µM; hit rate 4.5% among 410,000; in the data active = activity change below about -60%; inconclusive = no clear call, values can overlap the other calls; inactive = above about -39%; also: % is scaled to controls: 0 for no effect and ±100 for the full control effect
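Steps: HFFs plated, 16 h 37C; compounds added; HCMV-luciferase added to MOI 1 PFU/cell; 72 h 37C; OneGlo reagent, 5 min room temperature; luminescence read, normalized to controls.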
Cycloheximide cs: Cycloheximide Counterscreen for Small Molecule Inhibitors of Shiga Toxin; AID 2314, 2010; max response, %; cell reporter, cycloheximide protein synthesis inhibition counterscreen; hit rate 12% among 300,000; in the data active = max response mostly above about 13%, no sharp cut-off; inactive = mostly below about 14%; also: read at 38.3 µM for the half of the compounds with a filed dose; 0% is about no effect
HCV inhibitor: qHTS Assay for Inhibitors of Hepatitis C Virus (HCV) | Huh7.5.1 HCVcc-Cre infection, luciferase reporter, 44 h | hit rate 3.4% among 340,000 | AID 651820, 2012 | Potency, µM (highest dose often 41.8 µM), for inactives: at the top dose activity change, negative = inhibition, most hits filed as inhibitors; also: potency is read from the fitted curve at half-maximal effect; % is scaled to controls: 0 for no effect and ±100 for the full control effect
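After 44 h co-culture of compound, cells and HCVcc-Cre (~0.5 moi), substrate is added for 15 min at room temperature and luciferase measured over 15 sec. Cells were seeded at 1,000/well and pre-cultured 4 h.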
Pf growth 96h: Primary qHTS for delayed death inhibitors of the malarial parasite plastid, 96 hour incubation | Potency, µM (top dose mostly 28.7 µM), for inactives: top-dose activity change, negative = inhibition, most hits filed as inhibitors | P. falciparum luciferase reporter growth, 96 h | hit rate 6.9% among 320,000; also: potency is read from the fitted curve at half-maximal effect; % is scaled to controls: 0 for no effect and ±100 for the full control effect
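Two-generation exposure (96 h) targets delayed-death phenotype. Reporter parasites carrying integrated firefly luciferase, in red cells at 2% hematocrit and 0.05% parasitemia final, kept at 37 C, 5% CO2; luminescence loss indicates inhibition.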
Starred values were filed as active, the others as inactive; ? = inconclusive; / = no result given; + = active, no number; [ ] = remark or other dose. Unless noted, calls follow the shape of the dose curve; as a rule, active = well fitted inhibition curve with a large enough effect; inconclusive = small, poorly fitted or top-dose-only effect, or another doubt; inactive = no such curve, though single readings can be large or run the other way.

SMILES	Pf growth 48h	Shiga toxin inh	HCMV antiviral	Cycloheximide cs	HCV inhibitor	Pf growth 96h
CCCOc1ccc(C(=O)NCC(c2ccco2)N(C)C)cc1 (stereo not given)	3.3%	21.4	-29.2	15.6*	-13.0%	?
CCC1C(=O)CC(c2ccc([N+](=O)[O-])cc2)NC1c1ccc([N+](=O)[O-])cc1 (stereo not given)	13.1µM*	-15.1	3.1	1.1	-2.9%	25.6%
COc1ccc(S(=O)(=O)N(CC(=O)NC2CCCCC2)c2ccc(F)cc2)cc1	33.4%	9.2	-22.0	-0.6	4.9%	7.38µM*
CC(=O)c1c[nH]c2ccc(C)cc2c1=O	6.57µM*	-9.8	-5.5	-1.7	6.7%	?
COc1ccc(OCCn2cc(C=O)c3ccccc32)cc1	50.7%	12.1	11.1	-2.5	-5.6%	?
Cc1nc2cc(F)ccc2n1C1CCN(Cc2nnnn2CCc2ccccc2)CC1	9.28µM*	-18.8	-11.1	-1.2	7.9%	?
COc1ccc(Cl)cc1NC(=O)NC(C)C	1.9%	-1.3	-100.8*	-4.2	?	-39.9%[5.75 µM]
CCc1ccc(CNC(=O)COc2cc(=O)n(CC)c3ccccc23)cc1	/	/	10.8	/	/	/
COC(=O)c1cc(NC(=O)c2nn(C)c3c2CSc2ccccc2-3)cc(C(=O)OC)c1	/	/	-8.4	/	/	/
CC(C)n1cnc2cc(NC(=O)c3ccco3)ccc21	98.6%	74.9*	100.4	27.8*	6.4%	4.8%
Cc1ccnc(N=Cc2c(O)ccc3oc4c(c23)CCCC4)c1	7.6%	8.4	/	26.5*	-22.3%	30.7%
CC(C)(C)C1CCC(C(=O)OCC(=O)Nc2ccc3[nH]c(=O)[nH]c3c2)CC1 (stereo not given)	-1.5%	23.6	-72.2*	-2.0	18.7%	-8.1%
CCOC(=O)c1nnn(-c2nn3nnnc3c3ccccc23)c1C	0.928µM*	31.4	-13.7	1.5	7.7%	-29.4%
COn1c(-c2ccccc2)nc2c1CCc1c-2no[n+]1[O-]	/	-17.2	-80.1*	-7.2	3.0%	-7.3%
COC(=O)C1=C(Nc2ccccc2NC(=O)c2ccccc2C(=O)O)CSC1	69.8%	103.2*	126.8	56.3*	2.2%	-1.0%
Cc1cc(S(=O)(=O)N(Cc2ccc(C(C)C)cc2)CC2CCCO2)ccc1-n1cnnn1 (stereo not given)	/	-12.2	-77.2*	-2.4	?	?
CCOc1ccc(C(=O)NCC(=O)NCCCSc2ccccc2)cc1OCC	-14.7%	-4.0	?	-1.2	?	14.7µM*
COc1ccc2c(c1)c1c(c(=O)n(-c3ccccc3C)c(=O)n1CC(=O)N1CCCC1)n2C	/	/	-3.5	/	/	/
COc1cc(-c2ccc3c(=O)c4ccccc4n(C)c3c2)cc(OC)c1OC	?	16.0	114.1	10.7*	?	4.65µM*
CC(C)n1c(=O)c(C=Nc2ccc(F)cc2)c(O)n(Cc2ccco2)c1=O	14.7µM*	45.0	?	6.0	2.9%	?
O=c1c2ccccc2ncn1-c1cccc(Br)c1	25.9%	5.5	1.0	-2.5	9.7%	1.65µM*
COc1ccc(Br)cc1S(=O)(=O)NNC(=O)c1c(C)nc2ccccn12	9.9%	-11.3	-38.3	1.3	13.2%	45.4%
O=C(CSc1nnc(Nc2ccccc2)s1)NC1CCCC1	/	/	-6.9	/	-3.4%	/
O=C(NCc1ccccc1)c1ccc(Cl)nc1	-61.0%	70.4*	7.0	39.7*	-7.6%	-17.5%
C/C(CCN1CCc2nc(-c3ccccc3)c(-c3ccccc3)cc2C1)=N\O[C@H](C)c1cn([C@H](CO)Cc2ccccc2)nn1	9.28µM*	-7.3	/	-1.4	-11.1%[8.37 µM]	13.1µM*
SMILES	Pf growth 48h	Shiga toxin inh	HCMV antiviral	Cycloheximide cs	HCV inhibitor	Pf growth 96h
CCCCOc1ccc(N(CC(=O)NC2CCCC2)C(=O)CCC(=O)Nc2ccccn2)cc1	0.0%	-9.2	13.4	-5.2	10.5%	-2.9%
CCN1CCN(Cc2nc3c(c(=O)n(C)c(=O)n3C)n2CCCc2ccccc2)CC1	9.5%	-4.1	/	9.3	/	/
CCCN(CCC)C(=O)C1CCN(c2ccc(S(=O)(=O)N3CCOCC3)cc2[N+](=O)[O-])CC1	?	-5.6	?	1.9	-3.1%	5.22µM*
Nc1c(N(CCC2=CCCCC2)C(=O)Cc2ccccc2F)c(=O)[nH]c(=O)n1Cc1ccccc1	?	/	-14.2	/	?	-25.0%
Cc1ccc(OC(=O)c2ccccc2)cc1C	/	/	30.5	/	10.6%	/
NC(N)=Nc1nc(-c2ccccc2)c2ccccc2n1	11.7µM*	-4.5	-94.8*	-1.1	-25.6%	-18.2%
CCc1ccc(-c2nc(SCC(=O)NCCOC)c(-c3ccc(C)cc3)[nH]2)cc1	/	/	-29.5	/	/	/
Oc1ccc(N=C/C=C/c2cccc(Br)c2)cc1-c1nc2ccccc2s1	?	12.6	/	32.5*	?	4.5%
CCCCNC(=O)C1CCN(S(=O)(=O)c2cc(Br)cc3c2N(C(=O)CC)CC3)CC1	/	/	-7.2	/	/	/
CCOC(=O)c1nn(-c2ccc(C)cc2)cc1C(=O)c1ccccc1	/	113.1*	198.0	68.4*	?	16.3%
Nc1nc2ccccc2cc1-c1cccs1	-14.4%[0.00184 µM]	93.6*	78.1	60.8*	-23.6%	67.7%
Cc1ccc(S(=O)(=O)Cn2nnnc2C(C)N2CCN(C(=O)c3ccco3)CC2)cc1 (stereo not given)	10.4µM*	24.7	-36.8	-3.4	16.7%	5.22µM*
COC(=O)C1=C(C)NC(=O)/C1=C\c1cc(C)n(-c2ccccc2F)c1C	?	-16.0	-25.0	-3.2	-5.2%	61.1%
Cc1nc(-c2ccc(S(=O)(=O)N3CCCCCC3)cc2)cs1	6.8%	99.7*	-31.7	21.1*	-4.9%	-2.8%
CCc1ccccc1NC(=O)Cc1ccc(-n2cccc2)cc1	-8.7%	-8.2	7.9	0.5	?	-7.9%
COc1ccc(CCN2C(=O)CSC2=Nc2ccc(C)cc2C)cc1OC	2.62µM*	-1.0	-8.8	-0.6	?	?
CC1(C)CC(NC(=S)NC2CC2)CC(C)(C)N1	0.6%	-9.5	-8.1	0.6	4.9%	?
CSC1=N/C(=C/c2ccc(-n3cncn3)cc2)C(=O)N1	29.9%	-2.7	-39.2	3.9	-3.0%	97.4%
O=C(NCc1ccccc1)Nc1nnc([C@@H]2C[C@H](O)[C@@H](CO)O2)s1	/	/	-18.6	/	/	/
CCN(CC)S(=O)(=O)c1cccc(C(=O)NC(C(=O)NCCc2ccccn2)C(C)C)c1 (stereo not given)	/	/	3.6	/	9.3%	/
COc1ccc(Nc2sc(C(=O)c3ccc(Cl)cc3)c(N)c2C(=O)Nc2ccccc2OC)cc1	10.4µM*	-18.4	?	-1.1	?	/
Cc1cccc(C(=O)OCC(=O)NCCNC(=O)COC(=O)c2cccc(C)c2C)c1C	7.3%	-14.3	-23.2	3.2	?	?
COc1ccc(N2CCN(c3c(S(=O)(=O)c4ccccc4)cnc4ccc(OC)cc34)CC2)cc1	8.28µM*	12.8	?	-1.7	11.2µM*	4.15µM*
CCCCNCC(=O)Nc1ccc(NC(=O)CNCCCC)cc1	?	-17.9	-3.7	-2.7	?	11.7µM*

Assay outcomes from PubChem BioAssay.
